Compound activity deposited in PubChem BioAssay by National Center for Advancing Translational Sciences (NCATS).
Compounds with a hit are over-represented: about 18% of the library has one in this group of screens.
HepG2 tox: counter-screen for TGF-b inhibitors: cytotoxicity in HepG2 cells. 410,000 tested, 0.76% active. Potency, µM (top dose mostly 46.1 µM), inactives show at the highest dose activity change, negative = cytotoxicity, actives largely listed as cytotoxic. HepG2 CAGA-GFP viability, ATP luminescence, 18 h; further: potency means the concentration at half of the fitted maximal effect
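CellTiter-Glo luminescence gave cytotoxicity after 18 hours at 37 degrees C. The cells were HepG2 CAGA-GFP in 1% FBS DMEM, stimulated with 500 pg/mL TGF-beta after compound addition. %Activity was normalised to no-cell wells (complete cell-killing) and DMSO (no toxicity), and curves were fitted and classified.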
TGFb inhibitor: inhibitors of TGF-b signaling; HepG2 CAGA-GFP TGF-b/SMAD3 reporter, GFP fluorescence, 18 h; TGF-beta stimulated, 500 pg/mL final; 410,000 tested, 1.2% active; Potency, µM (titrated, usually from 46.1 µM), inactives show at the top dose activity, negative = inhibition, most hits filed as inhibitors; further: potency means the concentration at half of the fitted maximal effect; on the % scale 0 is the no-effect control and ±100 the full control effect; nearly all actives have a fitted effect of over 65% in size
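HEPG2 CAGA-GFP, 1000 cells/well; 2 h settle, 37 C; cpd via pin tool; TGF-b 500 pg/mL final; 18 h, 37 C; GFP imaging ex488/em500-530; %Activity normalised to -TGF-b and +DMSO controls; CRC fit, curve class.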
DT40 TDP1 CPT: growth inhibition of DT40 Tdp1-/-;hTDP1 cells with camptothecin (screen for TDP1 inhibitors). Potency, µM (titrated, usually from 46.2 µM), without a hit: top-dose activity change, negative = growth inhibition, most hits filed as inhibitors. 420,000 tested, 12% active. chicken DT40 Tdp1-/-;hTDP1 cells + 20 nM CPT, ATP luminescence, 48 h; further: potency means the concentration at half of the fitted maximal effect; on the % scale 0 is the no-effect control and ±100 the full control effect; nearly all actives have a fitted effect of over 55% in size
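Chicken DT40 Tdp1-/- cells stably complemented with human TDP1 were seeded at 400 cells/well in medium containing 20 nM camptothecin, exposed to pin-transferred compounds, and grown at 37 °C for at least 48 hr. Viability was read as ATP luminescence.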
TDP1 inh: TDP1 (human) enzyme inhibition; 350,000 tested, 0.28% active; Potency, µM (highest dose often 130 µM), for the others: at the top dose activity change, negative = inhibition, actives largely listed as inhibitors; recombinant TDP1, AlphaScreen DNA substrate cleavage; Q9NUW8; further: potency means the concentration at half of the fitted maximal effect; on the % scale 0 is the no-effect control and ±100 the full control effect; nearly all actives have a fitted effect of over 40% in size
Target sequence (Q9NUW8 whole entry, looked up): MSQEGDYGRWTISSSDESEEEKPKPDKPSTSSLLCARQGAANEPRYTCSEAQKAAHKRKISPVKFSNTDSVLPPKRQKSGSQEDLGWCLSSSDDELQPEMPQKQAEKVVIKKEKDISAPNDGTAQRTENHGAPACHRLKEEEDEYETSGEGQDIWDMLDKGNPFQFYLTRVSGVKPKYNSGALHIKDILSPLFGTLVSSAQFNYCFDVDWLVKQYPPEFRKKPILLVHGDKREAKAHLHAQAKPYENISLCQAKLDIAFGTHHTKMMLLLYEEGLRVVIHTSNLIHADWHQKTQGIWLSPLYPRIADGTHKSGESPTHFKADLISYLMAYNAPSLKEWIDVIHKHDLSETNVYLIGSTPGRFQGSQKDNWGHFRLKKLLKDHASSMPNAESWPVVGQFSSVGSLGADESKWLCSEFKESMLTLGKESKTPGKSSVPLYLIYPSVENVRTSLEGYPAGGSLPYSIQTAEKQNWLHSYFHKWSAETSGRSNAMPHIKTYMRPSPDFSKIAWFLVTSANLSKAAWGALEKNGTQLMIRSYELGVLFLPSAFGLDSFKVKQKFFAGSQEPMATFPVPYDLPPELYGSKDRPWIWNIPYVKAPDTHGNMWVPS
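Signal: AlphaScreen proximity between streptavidin donor and anti-FITC acceptor beads on intact substrate. Reaction: Tdp1 1 nM, substrate 15 nM final, 5 min RT after 15 min compound preincubation.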
IL1B secr inh: blocks inflammasome-driven IL-1 beta release. THP-1 LPS/ATP IL-1B secretion, AlphaLISA, 16 h; hits give low values. activity change, % at 57.5 µM. 360,000 tested, 4.7% active; in the data active means activity change below about -50%; inconclusive means mostly about -30% to -49%; further: on the % scale 0 is the no-effect control and ±100 the full control effect
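Secreted IL-1B measured by AlphaLISA bead assay after 16 h compound exposure of THP-1 cells; compounds (final up to 57.5 uM) added 1 h before LPS (250 ng/mL) and ATP (1.25 mM) stimulation; lower signal means less secretion.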
DT40 TDP1 no CPT: qHTS for Inhibitors of human tyrosyl-DNA phosphodiesterase 1 (TDP1): qHTS in cells in absence of CPT; DT40 Tdp1-/- hTDP1 cells, no CPT, ATP luminescence, 48 h; Potency, µM (top dose mostly 46.2 µM), without a hit: at the top dose activity change, negative = growth inhibition, most hits filed as inhibitors; 420,000 tested, 15% active; AID 686978, 2013; further: potency means the concentration at half of the fitted maximal effect; on the % scale 0 is the no-effect control and ±100 the full control effect; nearly all actives have a fitted effect of over 55% in size
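DT40 Tdp1-/-;hTDP1 cells, no CPT (DMSO vehicle only), 400 cells/well; compounds pin-transferred; ≥48 hr, 37 °C; CellTiter-Glo 30 min RT dark, luminescence read.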
* marks the source's active call; other numbers are inactive results; ? = inconclusive; . = no result shown; ! = a repeat was not active; [ ] = dose if it differs, or a comment. Unless noted, the call rests on the fitted dose curve; in most records, active means well fitted curve in the direction sought with a large enough effect; inconclusive means small, poorly fitted or top-dose-only effect, or another doubt; inactive means no such curve, though single readings can be large; an effect the other way counts as inactive or inconclusive.

SMILES	HepG2 tox	TGFb inhibitor	DT40 TDP1 CPT	TDP1 inh	IL1B secr inh	DT40 TDP1 no CPT
CCC1(c2ccccc2)CCC(=O)NC1=O (stereo unspecified)	.	.	4%	5%	.	1%
O=P(N1CC1)(N1CC1)N1CCc2ccccc21	-5%	-6%	7.3µM*	.	30	8.2µM*
Cn1c(O)c(C(=N)COc2ccccc2)c(=O)n(C)c1=O	8%	14%	-14%	-2%	31	-9%
Cc1ccc(C)c(S(=O)(=O)Nc2ccc3c(c2)CCCN3C(=O)c2cccs2)c1	-20%	11µM*	16µM*	1%	.	18µM*
O=c1[nH]c(=O)n(-c2ccc(F)cc2)c(O)c1/C=C1\C=Nc2ccccc21	-2%	-2%	3%	.	13	1%
C=C(C)C1Cc2c(ccc3c(=O)c4c(oc23)COc2cc(OC)c(OC)cc2-4)O1 (stereo unspecified)	.	.	-12%[9.04 µM]	8%	.	-23%[9.04 µM]
Cc1ccc(-c2nc(CN3C(=O)CN=C(c4ccccc4)c4cc(Cl)ccc43)c(C)o2)cc1	-4%	?	?	6%	.	?
Nc1ccccc1-c1ccccc1	.	.	.	14%	.	.
C#C[C@]1(O)CCC2C3C(=O)C=C4C(Cl)=CCC[C@]4(C)C3CC[C@@]21C (stereo partly specified)	-3%	6%	16µM*	.	-90*	10µM*
CCOC(=O)[C@]12Cc3ccccc3[C@H]1N(Cc1ccccc1)C(=O)c1cc(OC)ccc12	.	.	?	.	-13	18µM*
O=C1NC(=O)C(CCc2ccncc2)(Cc2ccc3c(c2)OCO3)C(=O)N1CCc1ccccc1 (stereo unspecified)	-15%	-9%	?	8%	-15	21µM*
ClCC1CO1 (stereo unspecified)	.	.	6%	14%	.	-1%
CCc1ccc(OCCCN=C(C)c2c(O)n(C)c(=O)n(C)c2=O)cc1	-17%	6%	13µM*	5%	15	18µM*
O=C(NCCc1ccc(Cl)cc1)C(=O)NCC(c1cccs1)S(=O)(=O)c1cccs1 (stereo unspecified)	-13%	0%	?	10%	.	13µM*
CC(C)n1c(N2CCN(S(=O)(=O)c3cccc([N+](=O)[O-])c3)CC2)nc2ccccc21	-11%	-8%	?	.	-72*	12µM*
CC12Cc3cnoc3C=C1CCC1C2CCC2(C)C1CCC2(C)O (stereo unspecified)	-5%	-10%	?	.	-50*	?
CCCCSc1nc2c(cnn2-c2ccccc2)c(=O)n1N	-10%	-5%	-27%	0%	-51*	?
CCOC(=O)c1cc2cc(OC)ccc2n1C1CCN(Cc2ccccc2)CC1	.	.	?	.	29	?
CN1CCN(Cc2ccc3ccccc3c2)CC1	-5%	5%	-3%	.	-5	-15%
O=C(Nc1ccccc1)N(Cc1ccc2c(c1)OCO2)C1CCN(Cc2ccccc2)CC1	-34%	?	?	9%	.	15µM*
Cc1ccc([C@H]2N[C@]3(CCCN(Cc4ccc(C(F)(F)F)cc4)C3=O)[C@H]3C(=O)N(Cc4ccccc4)C(=O)[C@@H]23)cc1	2%	-7%	23µM*	.	-70*	?
CCCCCCn1c(=O)c(C(=O)Nc2cnccn2)c(O)c2ccccc21	-5%	-9%	0.82µM*	0%	0	0.58µM*
